Assay results: publication PMC9911399, “Two distinct binding modes provide the RNA-binding protein RbFox with extraordinary sequence specificity”
Residue numbers refer to the chain shown, from its start. In all, about 16,000 sequences were measured (“ka relative to ugcaugu”: median about 0.0091, highest 2% from about 0.032 on). Shown is part of a subset that was picked to be rich in the highest values.

T1: RBFOX1 RRM (Homo sapiens, UniProt Q9NWB1 109-208)
T1 sequence: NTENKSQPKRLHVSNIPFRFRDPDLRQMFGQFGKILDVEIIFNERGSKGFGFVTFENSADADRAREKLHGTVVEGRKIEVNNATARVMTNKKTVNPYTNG

B1: GAGUCGU (DNA:RNA)
RNA: GGGAGACCGGAAUUCAGAUUGUCCGAGUCGUUUAAAUCCCGUCGUAGCCACCA
DNA 1: CAATCTGAATTCCGGTCTCCC
DNA 2: TGGTGGCTACGACGGGATT
B2: AUGCAAU (DNA:RNA)
RNA: B1 RNA with G25A, A26U, U28C, C29A, G30A
DNA 1: CAATCTGAATTCCGGTCTCCC
DNA 2: TGGTGGCTACGACGGGATT
B3: AGAUGAG (DNA:RNA)
RNA: B1 RNA with G25A, A26G, G27A, C29G, G30A, U31G
DNA 1: CAATCTGAATTCCGGTCTCCC
DNA 2: TGGTGGCTACGACGGGATT
B4: ACGGGCC (DNA:RNA)
RNA: B1 RNA with G25A, A26C, U28G, C29G, G30C, U31C
DNA 1: CAATCTGAATTCCGGTCTCCC
DNA 2: TGGTGGCTACGACGGGATT
B5: UGCUGCC (DNA:RNA)
RNA: B1 RNA with G25U, A26G, G27C, C29G, G30C, U31C
DNA 1: CAATCTGAATTCCGGTCTCCC
DNA 2: TGGTGGCTACGACGGGATT
B6: UGCCUCC (DNA:RNA)
RNA: GGGAGACCGGAAUUCAGAUUGUCCUGCCUCCUUAAAUCCCGUCGUAGCCACCA
DNA 1: CAATCTGAATTCCGGTCTCCC
DNA 2: TGGTGGCTACGACGGGATT
B7: UGCCUUG (DNA:RNA)
RNA: B6 RNA with C30U, C31G
DNA 1: CAATCTGAATTCCGGTCTCCC
DNA 2: TGGTGGCTACGACGGGATT
B8: UAGUAGG (DNA:RNA)
RNA: B1 RNA with G25U, C29A, U31G
DNA 1: CAATCTGAATTCCGGTCTCCC
DNA 2: TGGTGGCTACGACGGGATT
B9: GGGGUGU (DNA:RNA)
RNA: B1 RNA with A26G, U28G, C29U
DNA 1: CAATCTGAATTCCGGTCTCCC
DNA 2: TGGTGGCTACGACGGGATT
B10: CCCGGGU (DNA:RNA)
RNA: B1 RNA with G25C, A26C, G27C, U28G, C29G
DNA 1: CAATCTGAATTCCGGTCTCCC
DNA 2: TGGTGGCTACGACGGGATT
B11: GGUGUGU (DNA:RNA)
RNA: B1 RNA with A26G, G27U, U28G, C29U
DNA 1: CAATCTGAATTCCGGTCTCCC
DNA 2: TGGTGGCTACGACGGGATT
B12: GGGUGUU (DNA:RNA)
RNA: B1 RNA with A26G, C29G, G30U
DNA 1: CAATCTGAATTCCGGTCTCCC
DNA 2: TGGTGGCTACGACGGGATT
B13: CGGGUGU (DNA:RNA)
RNA: B1 RNA with G25C, A26G, U28G, C29U
DNA 1: CAATCTGAATTCCGGTCTCCC
DNA 2: TGGTGGCTACGACGGGATT
B14: CGGUGUU (DNA:RNA)
RNA: B1 RNA with G25C, A26G, C29G, G30U
DNA 1: CAATCTGAATTCCGGTCTCCC
DNA 2: TGGTGGCTACGACGGGATT
B15: AUAGGCC (DNA:RNA)
RNA: B6 RNA with U25A, G26U, C27A, C28G, U29G
DNA 1: CAATCTGAATTCCGGTCTCCC
DNA 2: TGGTGGCTACGACGGGATT
B16: CCAGAGA (DNA:RNA)
RNA: B1 RNA with G25C, A26C, G27A, U28G, C29A, U31A
DNA 1: CAATCTGAATTCCGGTCTCCC
DNA 2: TGGTGGCTACGACGGGATT
B17: CUCCCAU (DNA:RNA)
RNA: B1 RNA with G25C, A26U, G27C, U28C, G30A
DNA 1: CAATCTGAATTCCGGTCTCCC
DNA 2: TGGTGGCTACGACGGGATT
B18: UUUCACC (DNA:RNA)
RNA: B6 RNA with G26U, C27U, U29A
DNA 1: CAATCTGAATTCCGGTCTCCC
DNA 2: TGGTGGCTACGACGGGATT
B19: GUAAUGA (DNA:RNA)
RNA: B1 RNA with A26U, G27A, U28A, C29U, U31A
DNA 1: CAATCTGAATTCCGGTCTCCC
DNA 2: TGGTGGCTACGACGGGATT

Each binder was assayed against T1, RBFOX1 RRM (assay: EMSA; HiTS-Eq, 1 nM pool, 10 min; buffer printed only for the single-RNA assays: 10 mM Tris pH 7.5, 150 mM NaCl, 3.4 mM EDTA, 0.001% NP-40, 30 C). Settings: tags: His6 N-terminal (pET28a); label: 5' 32P.
Summary of the method: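 These values rest on relative association constants, computed from read-count changes of each RNA species versus the control reaction and normalised to the cognate motif. Reads came from free RNA recovered by 8% native PAGE after purified RbFox RRM (wild type or mutant) at increasing concentrations was equilibrated for 10 min in 50 µL with 1 nM of a 5′-radiolabelled pool with 7 randomized nucleotides and DNA-annealed flanks.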

| Binder | binding signal |
| --- | --- |
| B1 | 0.0129 KA relative to UGCAUGU |
| B2 | 0.00453 KA relative to UGCAUGU |
| B3 | 0.0142 KA relative to UGCAUGU |
| B4 | 0.0142 KA relative to UGCAUGU |
| B5 | 0.0265 KA relative to UGCAUGU |
| B6 | 0.00846 KA relative to UGCAUGU |
| B7 | 0.0505 KA relative to UGCAUGU |
| B8 | 0.00933 KA relative to UGCAUGU |
| B9 | 0.038 KA relative to UGCAUGU |
| B10 | 0.00573 KA relative to UGCAUGU |
| B11 | 0.0173 KA relative to UGCAUGU |
| B12 | 0.0233 KA relative to UGCAUGU |
| B13 | 0.0321 KA relative to UGCAUGU |
| B14 | 0.0192 KA relative to UGCAUGU |
| B15 | 0.0113 KA relative to UGCAUGU |
| B16 | 0.0103 KA relative to UGCAUGU |
| B17 | 0.00325 KA relative to UGCAUGU |
| B18 | 0.00771 KA relative to UGCAUGU |
| B19 | 0.0136 KA relative to UGCAUGU |
